Measurements reported in PubChem BioAssay (EPA / NIEHS).
More than one record can exist for a structure, and the calls need not agree. Calls of active or inactive are those of the source. How the source made its calls: active means hit-call score of the fitted dose curve at least 0.9, where 1 is the maximum; inactive means score below 0.9.

The molecules below were run on Monocyte Chemoattractant Protein-1 (MCP1), CCL2 (gene 6347) (assay: BSK_4H_MCP1: BioMAP Diversity Plus: 4H Assay for Monocyte Chemoattractant Protein-1 (MCP1) Biomarker Activity (AID 2283018)). Conditions: primary human endothelial cells (HUVEC); actives raise or lower the signal.
Method: BSK_4H is a cell-based, multiplexed-readout assay that uses umbilical vein endothelium, a human vascular primary cell, with measurements taken at 24 hours after chemical dosing in a 96-well plate.BSK_4H_MCP1 is an assay component measured in the BSK_4H assay. It measures MCP-1 antibody related to regulation of gene expression using ELISA technology.Data from the assay component BSK_4H_MCP1 was analyzed into 1 assay endpoint. This assay endpoint, BSK_4H_MCP1, was analyzed with bidirectional fitting relative to DMSO as the negative control and baseline of activity. Using a type of binding reporter, gain or loss-of-signal activity can be used to understand changes in the signaling as they relate to the gene CCL2. Furthermore, this assay endpoint can be referred to as a primary readout, because this assay has produced multiple assay endpoints where this one serves a signaling function. To generalize the intended target to other relatable targets, this assay endpoint is annotated to the cytokine intended target family, where the subfamily is chemotactic factor.
The levels of cell surface (or secreted, indicated by the prefix "s") biomarker endpoints were measured by ELISA. Overt cytotoxicity to cells in confluent adherent cultures (all systems other than the BT system) was assessed by measuring total protein levels using sulforhodamine B (SRB) staining in parallel cultures at the time of biomarker measurements, indicated as SRB endpoints. For proliferation assays for adherent cell types, individual cell types are cultured at sub-confluence and relative cell numbers quantified by SRB staining at time points optimized for each system (48 h: 3C and CASM3C systems; 72 h: BT and HDF3CGF systems; 96 h: SAg system). SRB was performed by staining cells with 0.1% SRB after fixation with 10% TCA and reading wells at 560 nm.Viability and proliferation of PBMC (T cells) was quantified by Alamar Blue reduction for the SAg and BT systems. For PBMC viability (referred to as PBMC Cytotoxicity within the assay endpoint names), cells were plated (75,000/well in a 96-well plate) and then chemical samples added for 1 h before addition of activators, SEB and TSST-1 (20 ng/mL final concentration each). Cells were incubated for 90 h. Then, Alamar Blue (20 uL/well) (Invitrogen, Cat DAL1100) was added for 6 h, and the plates were read with a fluorescence microplate reader at 546/580 nm (excitation/emission). For PBMC proliferation, cells were plated and activated as above but incubated for only 16 h prior to addition of Alamar Blue. Plates were read after 6 h.
In the case of `COc1ccc(CCN2CCC(Nc3nc4ccccc4n3Cc3ccc(F)cc3)CC2)cc1`, the AC50 is reported as 0.992 µM (active).
For `C=CC(C)(O)CCC=C(C)C` (stereo not given), the outcome was “inactive”.
With `O=CN1CCOCC1` the outcome was “inactive”.
With `CCCCOC(=O)CCCCCCCC(=O)OCCCC` the outcome was “inactive”.
In the case of `C=C(C)C(=O)OCCOCCOCCOCCOC(=O)C(=C)C`, the outcome is reported as “inactive”.
`O=C1OC2(c3ccccc31)c1ccc(O)c(Br)c1Oc1c2ccc(O)c1Br` was tested, and the AC50 was 25.4 µM (active).
For `c1ccc2cc(Nc3ccc(Nc4ccc5ccccc5c4)cc3)ccc2c1`, the outcome was “inactive”.
`O=C1OC[C@H](Cc2cccc(O)c2)[C@H]1Cc1cccc(O)c1` was tested, and the outcome was “inactive”.
For `CC1(C)C2=CCCC(C)(C)[C@]23CC[C@H]1C3`, the outcome was “inactive”.
In the case of `IC(I)I`, the outcome is reported as “inactive”.
In the case of `CC(=O)C1(C)CC2=C(CCCC2(C)C)CC1C` (stereo not given), the AC50 is reported as 10.4 µM (active).
With `O=C1c2ccccc2C(=O)c2c(O)ccc(O)c21` the outcome was “inactive”.
In the case of `CN(C)C(=O)Nc1ccc(Oc2ccc(Cl)cc2)cc1`, the AC50 is reported as 12.1 µM (active).
In the case of `CCC(C)c1cc([N+](=O)[O-])cc([N+](=O)[O-])c1OC(=O)OC(C)C` (stereo not given), the AC50 is reported as 5.06 µM (active).
For `CN(c1nccc(=O)[nH]1)C1CCN(c2nc3ccccc3n2Cc2ccc(F)cc2)CC1`, the outcome was “inactive”.
For `Cc1cc(CCC(=O)OCCOCCOCCOC(=O)CCc2cc(C)c(O)c(C(C)(C)C)c2)cc(C(C)(C)C)c1O`, the AC50 was 17.8 µM (active).
`CC(C=O)Cc1ccc(C(C)(C)C)cc1` (stereo not given) was tested, and the AC50 was 20 µM (active).
For `CC1(C)CCC[C@]2(C)[C@H]3CCO[C@]3(C)CC[C@@H]12`, the outcome was “inactive”.
`CCN(CC)C(=O)N(CC)CC` was tested, and the outcome was “inactive”.
With `CS(=O)(=O)c1ccc(C2=C(c3ccccc3)C(=O)OC2)cc1` the outcome was “inactive”.
`CC(=O)Nc1ccc(C(=O)CCl)cc1` was tested, and the AC50 was 9.64 µM (active).
With `c1ccc(Oc2ccccc2)cc1` the AC50 was 32.9 µM (active).
`CSCCC=O` was tested, and the outcome was “inactive”.
In the case of `COc1cc(Cl)c(OC)cc1N`, the outcome is reported as “inactive”.
For `C=C(C)C(=O)OCC(CC)(COC(=O)C(=C)C)COC(=O)C(=C)C`, the outcome was “inactive”.
In the case of `CC(=O)c1c(C)c([N+](=O)[O-])c(C(C)(C)C)c([N+](=O)[O-])c1C`, the outcome is reported as “inactive”.
In the case of `Oc1c(Cl)cc(Cl)c(Cl)c1Cc1c(O)c(Cl)cc(Cl)c1Cl`, the AC50 is reported as 1.31 µM (active).
`CCCCCC(C=O)=Cc1ccccc1` was tested, and the AC50 was 27.8 µM (active).
`O=C(Nc1ccc2c(O)c(N=Nc3ccc(N=Nc4ccc(S(=O)(=O)O)cc4)cc3)c(S(=O)(=O)O)cc2c1)c1ccccc1` was tested, and the outcome was “inactive”.
For `CCCCCCC(CO)CCCC` (stereo not given), the outcome was “inactive”.
With `C1=CC2C3C=CC(C3)C2C1` (stereo not given) the outcome was “inactive”.
In the case of `CCOC(=O)C(C#N)=C(c1ccccc1)c1ccccc1`, the outcome is reported as “inactive” and the AC50 is reported as 1 µM (active).
With `c1ccc(CCc2ccccc2)cc1` the AC50 was 32.1 µM (active).
In the case of `CCCCN(CCCC)C(=O)N(CCCC)CCCC`, the AC50 is reported as 6.41 µM (active).
In the case of `CC(CN=Cc1ccccc1O)N=Cc1ccccc1O` (stereo not given), the outcome is reported as “inactive”.
For `CC=Cc1ccc(OCC)c(O)c1`, the outcome was “inactive”.
With `CN(C)C(=S)SC(=S)N(C)C` the AC50 was 29.5 µM (active).
`Clc1cc(Cl)c(-c2c(Cl)c(Cl)cc(Cl)c2Cl)cc1Cl` was tested, and the AC50 was 8.9 µM (active).
In the case of `C=C(C)[C@H]1CC=C(C)C(=O)C1`, the outcome is reported as “inactive”.
